Results reported in the supplement of paper PMC10849652.
The full data set covers some 7,900 targets. This sample favours those with a hit. About 0.6% of all pairs of compound and target were hits. A number with no mark means an inactive call.

UniProt Q5R3I4, sequence (Q5R3I4 whole entry, looked up): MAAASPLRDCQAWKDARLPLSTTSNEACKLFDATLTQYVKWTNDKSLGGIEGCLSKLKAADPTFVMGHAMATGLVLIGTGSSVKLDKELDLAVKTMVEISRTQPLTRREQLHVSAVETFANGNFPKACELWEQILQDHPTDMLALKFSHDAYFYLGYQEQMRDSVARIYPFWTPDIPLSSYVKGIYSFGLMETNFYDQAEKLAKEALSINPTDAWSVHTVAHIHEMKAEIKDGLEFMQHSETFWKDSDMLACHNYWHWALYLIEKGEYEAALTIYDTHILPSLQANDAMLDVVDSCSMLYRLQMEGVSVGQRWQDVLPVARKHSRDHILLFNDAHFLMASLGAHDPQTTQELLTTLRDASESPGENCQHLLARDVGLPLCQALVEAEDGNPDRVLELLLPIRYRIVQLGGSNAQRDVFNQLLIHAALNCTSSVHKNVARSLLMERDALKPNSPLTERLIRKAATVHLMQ
UniProt Q8IWV8, sequence (Q8IWV8 whole entry, looked up): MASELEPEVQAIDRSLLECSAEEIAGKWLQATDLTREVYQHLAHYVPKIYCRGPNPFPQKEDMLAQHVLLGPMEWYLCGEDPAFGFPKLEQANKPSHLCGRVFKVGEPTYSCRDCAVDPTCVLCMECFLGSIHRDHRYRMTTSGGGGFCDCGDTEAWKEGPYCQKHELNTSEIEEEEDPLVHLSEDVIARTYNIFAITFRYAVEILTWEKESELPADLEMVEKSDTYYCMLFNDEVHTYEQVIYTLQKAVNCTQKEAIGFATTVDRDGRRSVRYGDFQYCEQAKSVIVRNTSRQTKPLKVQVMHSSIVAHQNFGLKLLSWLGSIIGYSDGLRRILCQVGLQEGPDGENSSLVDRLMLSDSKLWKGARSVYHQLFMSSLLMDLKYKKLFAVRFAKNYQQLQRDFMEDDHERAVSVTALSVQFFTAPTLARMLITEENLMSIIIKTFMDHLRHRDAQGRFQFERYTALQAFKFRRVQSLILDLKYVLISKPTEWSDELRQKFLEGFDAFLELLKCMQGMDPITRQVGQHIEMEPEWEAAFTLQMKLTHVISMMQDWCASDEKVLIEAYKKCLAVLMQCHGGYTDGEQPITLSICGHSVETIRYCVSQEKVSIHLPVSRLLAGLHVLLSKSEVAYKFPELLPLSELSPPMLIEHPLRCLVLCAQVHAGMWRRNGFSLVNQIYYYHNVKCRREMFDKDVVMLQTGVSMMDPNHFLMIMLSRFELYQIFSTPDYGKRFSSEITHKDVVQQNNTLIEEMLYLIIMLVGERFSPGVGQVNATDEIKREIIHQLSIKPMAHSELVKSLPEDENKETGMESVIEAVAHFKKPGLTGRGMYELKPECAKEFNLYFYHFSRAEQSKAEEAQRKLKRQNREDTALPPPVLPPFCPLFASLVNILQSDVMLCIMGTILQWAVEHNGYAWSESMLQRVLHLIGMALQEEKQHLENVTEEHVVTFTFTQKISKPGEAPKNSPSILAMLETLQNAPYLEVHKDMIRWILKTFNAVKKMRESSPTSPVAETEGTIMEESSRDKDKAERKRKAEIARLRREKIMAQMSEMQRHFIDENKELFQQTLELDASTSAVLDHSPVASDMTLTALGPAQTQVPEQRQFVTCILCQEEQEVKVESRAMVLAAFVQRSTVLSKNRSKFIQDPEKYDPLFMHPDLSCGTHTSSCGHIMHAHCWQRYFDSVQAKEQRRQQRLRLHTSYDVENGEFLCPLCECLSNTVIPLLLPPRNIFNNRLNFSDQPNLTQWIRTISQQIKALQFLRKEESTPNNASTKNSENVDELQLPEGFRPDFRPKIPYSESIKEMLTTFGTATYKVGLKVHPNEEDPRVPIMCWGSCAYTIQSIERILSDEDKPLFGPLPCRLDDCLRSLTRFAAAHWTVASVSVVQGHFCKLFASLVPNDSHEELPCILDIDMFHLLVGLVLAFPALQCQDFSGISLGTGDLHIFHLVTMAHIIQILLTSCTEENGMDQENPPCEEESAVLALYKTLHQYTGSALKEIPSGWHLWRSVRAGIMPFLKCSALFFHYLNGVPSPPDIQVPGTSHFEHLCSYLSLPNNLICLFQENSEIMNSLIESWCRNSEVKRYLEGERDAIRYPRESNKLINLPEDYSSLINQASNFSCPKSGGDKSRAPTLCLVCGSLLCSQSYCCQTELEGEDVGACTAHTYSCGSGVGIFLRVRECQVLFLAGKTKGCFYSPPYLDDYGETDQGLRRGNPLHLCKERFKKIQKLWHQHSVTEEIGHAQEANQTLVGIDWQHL
UniProt P12956, sequence (P12956 whole entry, looked up): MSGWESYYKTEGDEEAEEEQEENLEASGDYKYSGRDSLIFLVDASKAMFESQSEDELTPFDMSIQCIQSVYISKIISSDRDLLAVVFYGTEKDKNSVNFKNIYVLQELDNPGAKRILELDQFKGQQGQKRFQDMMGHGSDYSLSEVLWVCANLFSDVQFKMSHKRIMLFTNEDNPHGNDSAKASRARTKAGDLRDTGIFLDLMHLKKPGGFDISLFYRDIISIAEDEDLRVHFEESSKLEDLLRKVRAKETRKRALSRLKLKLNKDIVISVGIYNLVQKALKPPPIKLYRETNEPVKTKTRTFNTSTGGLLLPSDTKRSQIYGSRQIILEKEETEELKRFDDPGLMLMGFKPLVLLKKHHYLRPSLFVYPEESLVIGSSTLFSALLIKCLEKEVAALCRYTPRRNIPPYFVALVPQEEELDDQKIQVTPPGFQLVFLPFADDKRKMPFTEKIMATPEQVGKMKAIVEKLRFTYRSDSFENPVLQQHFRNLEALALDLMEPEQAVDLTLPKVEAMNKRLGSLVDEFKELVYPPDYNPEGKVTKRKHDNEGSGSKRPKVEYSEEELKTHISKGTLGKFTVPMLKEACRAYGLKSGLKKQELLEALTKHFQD
UniProt A0PJW6, sequence (A0PJW6 whole entry, looked up): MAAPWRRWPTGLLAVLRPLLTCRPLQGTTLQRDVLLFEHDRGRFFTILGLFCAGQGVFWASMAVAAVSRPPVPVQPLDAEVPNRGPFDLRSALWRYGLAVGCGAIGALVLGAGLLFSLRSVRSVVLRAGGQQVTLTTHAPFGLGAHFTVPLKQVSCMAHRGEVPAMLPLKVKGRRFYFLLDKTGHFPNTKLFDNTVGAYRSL
UniProt Q16881, sequence (Q16881 whole entry, looked up): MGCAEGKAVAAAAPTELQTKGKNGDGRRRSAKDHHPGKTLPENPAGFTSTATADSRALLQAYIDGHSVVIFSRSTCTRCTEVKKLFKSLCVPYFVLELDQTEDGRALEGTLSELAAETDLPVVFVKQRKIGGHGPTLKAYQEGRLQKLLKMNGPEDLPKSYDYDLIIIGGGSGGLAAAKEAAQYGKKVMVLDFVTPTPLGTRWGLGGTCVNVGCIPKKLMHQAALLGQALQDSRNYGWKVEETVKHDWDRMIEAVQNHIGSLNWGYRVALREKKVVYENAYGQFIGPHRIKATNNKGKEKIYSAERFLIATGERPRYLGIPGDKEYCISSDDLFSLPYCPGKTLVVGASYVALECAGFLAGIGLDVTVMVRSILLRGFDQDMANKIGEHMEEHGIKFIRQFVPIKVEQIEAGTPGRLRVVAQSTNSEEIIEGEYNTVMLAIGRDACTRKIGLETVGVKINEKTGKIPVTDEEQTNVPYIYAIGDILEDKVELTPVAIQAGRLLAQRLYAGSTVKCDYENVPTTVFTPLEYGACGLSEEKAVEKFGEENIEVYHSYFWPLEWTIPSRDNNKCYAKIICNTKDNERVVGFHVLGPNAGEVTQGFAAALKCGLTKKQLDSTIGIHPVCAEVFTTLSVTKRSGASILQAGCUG
UniProt P68366, sequence (P68366 whole entry, looked up): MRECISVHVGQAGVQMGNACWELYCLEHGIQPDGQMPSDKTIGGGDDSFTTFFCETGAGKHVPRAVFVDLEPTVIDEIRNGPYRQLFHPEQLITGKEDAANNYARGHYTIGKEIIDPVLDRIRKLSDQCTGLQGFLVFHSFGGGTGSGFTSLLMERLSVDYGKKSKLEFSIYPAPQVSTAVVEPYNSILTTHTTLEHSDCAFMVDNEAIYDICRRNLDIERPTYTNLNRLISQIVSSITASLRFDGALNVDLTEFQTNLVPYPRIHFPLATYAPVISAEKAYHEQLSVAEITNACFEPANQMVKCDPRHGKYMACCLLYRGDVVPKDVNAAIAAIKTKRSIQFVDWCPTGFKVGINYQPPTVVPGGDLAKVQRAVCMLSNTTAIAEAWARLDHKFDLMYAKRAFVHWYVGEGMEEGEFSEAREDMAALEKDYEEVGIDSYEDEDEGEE
UniProt Q9NV66, sequence (Q9NV66 whole entry, looked up): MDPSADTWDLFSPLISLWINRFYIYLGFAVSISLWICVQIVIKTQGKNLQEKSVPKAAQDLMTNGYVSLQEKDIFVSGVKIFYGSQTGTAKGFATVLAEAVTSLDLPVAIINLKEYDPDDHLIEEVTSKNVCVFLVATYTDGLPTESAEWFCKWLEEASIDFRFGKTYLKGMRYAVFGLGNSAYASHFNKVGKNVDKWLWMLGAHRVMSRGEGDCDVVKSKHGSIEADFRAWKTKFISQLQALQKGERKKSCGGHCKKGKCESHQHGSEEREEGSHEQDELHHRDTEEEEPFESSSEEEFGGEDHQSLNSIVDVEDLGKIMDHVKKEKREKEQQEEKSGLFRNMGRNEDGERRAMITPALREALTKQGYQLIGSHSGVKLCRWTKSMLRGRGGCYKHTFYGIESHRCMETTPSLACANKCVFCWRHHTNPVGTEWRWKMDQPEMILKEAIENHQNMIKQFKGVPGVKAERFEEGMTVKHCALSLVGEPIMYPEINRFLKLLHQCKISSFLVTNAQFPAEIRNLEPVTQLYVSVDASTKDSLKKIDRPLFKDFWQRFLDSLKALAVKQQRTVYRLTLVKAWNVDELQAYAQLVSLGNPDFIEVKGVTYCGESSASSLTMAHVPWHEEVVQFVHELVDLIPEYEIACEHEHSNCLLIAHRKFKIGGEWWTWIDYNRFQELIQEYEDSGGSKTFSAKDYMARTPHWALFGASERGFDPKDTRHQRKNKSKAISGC
UniProt Q9P0T7, sequence (Q9P0T7 whole entry, looked up): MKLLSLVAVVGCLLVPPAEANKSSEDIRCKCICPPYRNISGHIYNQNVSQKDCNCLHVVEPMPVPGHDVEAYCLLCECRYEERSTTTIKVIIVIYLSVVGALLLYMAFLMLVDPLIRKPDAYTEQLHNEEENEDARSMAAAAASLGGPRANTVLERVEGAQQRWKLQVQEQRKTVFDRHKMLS

These targets were tested with Nc1ccccc1NC(=O)c1ccc(CNC(=O)OCc2cccnc2)cc1 [entinostat] (assay: log2 fold change, soluble protein after heating vs DMSO (PISA); higher = thermal stabilisation; K562 cells, 10 uM, 30 min; active = over 0.2 and 3.5 SD of the protein, either way, in both replicates (recomputed)).
How it was run: (§1)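 Soluble protein was quantified by TMTpro 16plex LC-MS/MS after channel sums were equalised. It was obtained as the supernatant after 21,000xg for 90 min from pooled aliquots of K562 cells (2×10^6 cells/mL, 10 μM compound, 30 min) heated for 3 min across 48°C-58°C and extracted in PBS with 0.5% NP-40 at 4°C. Thermal stability values are relative to control samples and come from duplicates. They are given as log2 fold changes.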
For TRAPPC2L (UniProt Q9UL33), the log2 fold change was 0.008.
UGDH (UniProt O60701) showed a log2 fold change of 0.064.
WDR7 (UniProt Q9Y4E6) was tested, and the log2 fold change was 0.008.
TOMM5 isoform 2 (UniProt Q8N4H5) gave a log2 fold change of 0.067.
In the case of USP7 (UniProt Q93009), the log2 fold change is reported as 0.097.
For TYW1 (UniProt Q9NV66), the log2 fold change was 0.028.
Work on UBR2 (UniProt Q8IWV8) yielded a log2 fold change of 0.049.
TMEM161A (UniProt Q9NX61) gave a log2 fold change of 0.049.
In the case of XPNPEP1 isoform 3 (UniProt Q9NQW7), the log2 fold change is reported as 0.015.
With XRCC6 (UniProt P12956) the log2 fold change was 0.098.
Target TNPO2 (UniProt O14787) has a log2 fold change of 0.064.
With TRMT10C (UniProt Q7L0Y3) the log2 fold change was 0.022.
Work on UHRF1BP1L (UniProt A0JNW5) yielded a log2 fold change of -0.024.
Work on TUBA4A (UniProt P68366) yielded a log2 fold change of -0.024.
Target USP3 (UniProt Q9Y6I4) has a log2 fold change of -0.037.
In the case of WBP4 (UniProt O75554), the log2 fold change is reported as 0.058.
VTA1 (UniProt Q9NP79) gave a log2 fold change of 0.036.
UBE3D (UniProt Q7Z6J8) gave a log2 fold change of 0.074.
In the case of VPS16 (UniProt Q9H269), the log2 fold change is reported as 0.084.
TXNRD1 (UniProt Q16881) gave a log2 fold change of -0.027.
TMEM177 (UniProt Q53S58) was tested, and the log2 fold change was -0.021.
WDCP (UniProt Q9H6R7) showed a log2 fold change of 0.019.
Work on TMEM223 (UniProt A0PJW6) yielded a log2 fold change of -0.02.
Work on VRK1 (UniProt Q99986) yielded a log2 fold change of 0.059.
For UBE2S (UniProt Q16763), the log2 fold change was -0.026.
For XRCC5 (UniProt P13010), the log2 fold change was 0.155.
TMEM9 (UniProt Q9P0T7) showed a log2 fold change of -0.026.
Target TRMT10A (UniProt Q8TBZ6) has a log2 fold change of -0.039.
Target TNPO1 (UniProt Q92973) has a log2 fold change of 0.044.
For WARS2 (UniProt Q9UGM6), the log2 fold change was 0.076.
Target VPS53 isoform 4 (UniProt Q5VIR6) has a log2 fold change of 0.052.
With TSG101 (UniProt Q99816) the log2 fold change was 0.038.
U2AF1 isoform 2 (UniProt Q01081) was tested, and the log2 fold change was -0.013.
UPF3B (UniProt Q9BZI7) was tested, and the log2 fold change was -0.079.
In the case of VPS50 (UniProt Q96JG6), the log2 fold change is reported as 0.06.
TTC38 (UniProt Q5R3I4) showed a log2 fold change of 0.111.

These targets were tested with O=C(CCCCCCC(=O)Nc1ccccc1)NO [vorinostat] in the same assay as above.
How it was run: as §1
TRAPPC2L (UniProt Q9UL33) showed a log2 fold change of 0.068.
Target UGDH (UniProt O60701) has a log2 fold change of -0.027.
WDR7 (UniProt Q9Y4E6) gave a log2 fold change of 0.036.
TOMM5 isoform 2 (UniProt Q8N4H5) gave a log2 fold change of -0.117.
USP7 (UniProt Q93009) gave a log2 fold change of 0.182.
TYW1 (UniProt Q9NV66) gave a log2 fold change of -0.056.
UBR2 (UniProt Q8IWV8) showed a log2 fold change of 0.137.
With TMEM161A (UniProt Q9NX61) the log2 fold change was 0.006.
For XPNPEP1 isoform 3 (UniProt Q9NQW7), the log2 fold change was 0.399 (active).
For XRCC6 (UniProt P12956), the log2 fold change was 0.134.
TNPO2 (UniProt O14787) was tested, and the log2 fold change was -0.008.
Target TRMT10C (UniProt Q7L0Y3) has a log2 fold change of 0.
In the case of UHRF1BP1L (UniProt A0JNW5), the log2 fold change is reported as -0.035.
TUBA4A (UniProt P68366) gave a log2 fold change of 0.062.
Work on USP3 (UniProt Q9Y6I4) yielded a log2 fold change of 0.092.
With WBP4 (UniProt O75554) the log2 fold change was 0.098.
VTA1 (UniProt Q9NP79) gave a log2 fold change of 0.036.
With UBE3D (UniProt Q7Z6J8) the log2 fold change was 0.056.
Work on VPS16 (UniProt Q9H269) yielded a log2 fold change of 0.16.
Work on TXNRD1 (UniProt Q16881) yielded a log2 fold change of -0.005.
Target TMEM177 (UniProt Q53S58) has a log2 fold change of -0.048.
In the case of WDCP (UniProt Q9H6R7), the log2 fold change is reported as 0.037.
TMEM223 (UniProt A0PJW6) showed a log2 fold change of 0.096.
VRK1 (UniProt Q99986) was tested, and the log2 fold change was 0.046.
Target UBE2S (UniProt Q16763) has a log2 fold change of 0.002.
With XRCC5 (UniProt P13010) the log2 fold change was 0.151.
Target TMEM9 (UniProt Q9P0T7) has a log2 fold change of -0.053.
Target TRMT10A (UniProt Q8TBZ6) has a log2 fold change of -0.003.
With TNPO1 (UniProt Q92973) the log2 fold change was 0.051.
WARS2 (UniProt Q9UGM6) showed a log2 fold change of 0.037.
VPS53 isoform 4 (UniProt Q5VIR6) was tested, and the log2 fold change was 0.018.
With TSG101 (UniProt Q99816) the log2 fold change was -0.007.
For U2AF1 isoform 2 (UniProt Q01081), the log2 fold change was -0.021.
Work on UPF3B (UniProt Q9BZI7) yielded a log2 fold change of 0.
VPS50 (UniProt Q96JG6) gave a log2 fold change of 0.099.
TTC38 (UniProt Q5R3I4) was tested, and the log2 fold change was 0.459 (active).
